About 83,000 compounds went through this panel and 20% of them were active in at least one assay; those are over-represented in the sample as a whole.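 96-well plates, one dose, 48 hours. Percent growth reported; active if below 10.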 Values without a mark were called inactive. Activity calls are given as the source filed them.

Some test systems named below: SK-MEL-2 melanoma; EKVX NSCLC; SN12C renal; UO-31 renal; ACHN renal; CAKI-1 renal; A498 renal; CCRF-CEM leukemia; MOLT-4 leukemia; SR leukemia; RPMI-8226 leukemia; OVCAR-8 ovarian; OVCAR-5 ovarian; OVCAR-4 ovarian; SK-OV-3 ovarian; IGROV1 ovarian; OVCAR-3 ovarian; HS 578T breast; NCI/ADR-RES ovarian; TK-10 renal.
Experiment in all cases: NCI-60 one-dose screen, 48 h (100 = growth as untreated, 0 = no growth, -100 = all killed)
Settings in all cases: 10 µM unless noted

As for `O=C(/C=C/c1ccco1)c1ccc(Nc2ccnc3cc(Cl)ccc23)cc1`, the growth is 86.5% in the assay with SK-MEL-2 melanoma; 85.2% in the assay with EKVX NSCLC; 90.6% in the assay with SN12C renal; 94.8% in the assay on UO-31 renal; 96.5% with ACHN renal; 96% in the assay with CAKI-1 renal. Further, the growth in the assay on A498 renal was 33.6%; in the assay on CCRF-CEM leukemia, 45.1%; in the assay on MOLT-4 leukemia, 10.8%; in the assay on SR leukemia, -50.4% (active); in the assay on RPMI-8226 leukemia, -34.9% (active); with OVCAR-8 ovarian it was 81.3%. For the same compound, the growth is 70.2% with OVCAR-5 ovarian; 103% in the assay with OVCAR-4 ovarian; 108% in the assay with SK-OV-3 ovarian; 120% in the assay with IGROV1 ovarian; 78.7% with OVCAR-3 ovarian; 114% in the assay on HS 578T breast.
As for `COc1ccc(/C=C2/CCc3cc4ccc(OC)cc4[o+]c32)c(O)c1`, the growth is 85.6% in the assay on SK-MEL-2 melanoma; 75.7% in the assay with EKVX NSCLC; 13.6% in the assay on SN12C renal; -28.7% (active) in the assay with UO-31 renal; 34.3% in the assay with ACHN renal; 81% with CAKI-1 renal. The growth with A498 renal is 94.9%; in the assay on CCRF-CEM leukemia, 9.94% (active); with MOLT-4 leukemia, 0.523% (active); with SR leukemia it was -2.1% (active); in the assay on RPMI-8226 leukemia, 14.1%; in the assay on OVCAR-8 ovarian, 42.9%. Also, the growth was 115% with OVCAR-5 ovarian; 75.9% in the assay on OVCAR-4 ovarian; 103% in the assay with SK-OV-3 ovarian; 9.32% (active) in the assay with IGROV1 ovarian; 49.8% in the assay with OVCAR-3 ovarian; 75.3% in the assay on HS 578T breast. In addition, the growth in the assay on NCI/ADR-RES ovarian is 53.8%.
Take `COc1ccc(CNc2ccc3nc(CCC4CCCCC4)[nH]c3c2)cc1`: the growth was 87% in the assay on SK-MEL-2 melanoma; 79.1% in the assay on EKVX NSCLC; 68% in the assay with SN12C renal; 33.9% in the assay on UO-31 renal; 86.4% in the assay with TK-10 renal; 93.4% in the assay with ACHN renal. Also, the growth in the assay on CAKI-1 renal was 72.2%; in the assay on CCRF-CEM leukemia it was 69.2%; in the assay on MOLT-4 leukemia it was 52.9%; with SR leukemia, 46.8%; in the assay on RPMI-8226 leukemia, 40.2%; in the assay with OVCAR-8 ovarian it was 73.6%. In addition, the growth is 83.4% in the assay with OVCAR-5 ovarian; 40.1% in the assay on OVCAR-4 ovarian; 82% in the assay on SK-OV-3 ovarian; 61% in the assay on IGROV1 ovarian; 75.4% in the assay with OVCAR-3 ovarian; 70.3% in the assay on NCI/ADR-RES ovarian.
`O=S(=O)(Nc1ccc(Br)cc1)c1ccc(-c2cnc(C3CC3)o2)cc1`: the growth is 33.6% with SK-MEL-2 melanoma; 53% in the assay on EKVX NSCLC; 33.8% in the assay with SN12C renal; 42.3% in the assay on UO-31 renal; 30.8% in the assay with ACHN renal; 40.6% in the assay on CAKI-1 renal. Also, the growth was -6.87% (active) in the assay on A498 renal; 7.7% (active) in the assay with CCRF-CEM leukemia; 15.8% in the assay on MOLT-4 leukemia; 12.7% with SR leukemia; 13.9% with RPMI-8226 leukemia; 41.5% with OVCAR-8 ovarian. Also, the growth with OVCAR-5 ovarian is 51%; with OVCAR-4 ovarian, 67.8%; in the assay with SK-OV-3 ovarian, 35.5%; with IGROV1 ovarian, 36.1%; in the assay with OVCAR-3 ovarian it was -7.12% (active); in the assay with HS 578T breast, -8.02% (active).
Regarding `Cc1[nH]c(C(=O)Nc2ccccc2OC2CCNC2)c(Cl)c1Cl` (stereo not given), the growth was 96.5% with SK-MEL-2 melanoma; 70.3% in the assay with EKVX NSCLC; 78.2% with SN12C renal; 45.5% with UO-31 renal; 42.8% in the assay with ACHN renal; 76% in the assay with CAKI-1 renal. Also, the growth in the assay with A498 renal was 70.7%; in the assay with CCRF-CEM leukemia, 59.3%; in the assay with MOLT-4 leukemia, 87.8%; in the assay on SR leukemia, 0.45% (active); in the assay with RPMI-8226 leukemia it was 79%; in the assay on OVCAR-8 ovarian, 94%. For the same compound, the growth in the assay with OVCAR-5 ovarian is 95.5%; in the assay on OVCAR-4 ovarian it was 79.1%; in the assay on SK-OV-3 ovarian, 99.3%; in the assay with IGROV1 ovarian, 66.5%; with OVCAR-3 ovarian, 84.5%; in the assay with HS 578T breast, 93.2%. Besides, the growth in the assay on NCI/ADR-RES ovarian is 86.7%.
Consider `C#Cc1c(I)n(C2OC(CO[Si](C)(C)C(C)(C)C)C3OC(C)(C)OC32)c(=O)[nH]c1=O` (stereo not given), for which the growth is 59.9% in the assay on SK-MEL-2 melanoma; 96.7% with EKVX NSCLC; 89.7% in the assay on SN12C renal; -77.3% (active) with UO-31 renal; 49.7% in the assay with ACHN renal; 74.2% in the assay on CAKI-1 renal. Moreover, the growth was 102% with A498 renal; -29.7% (active) with CCRF-CEM leukemia; -25.5% (active) with MOLT-4 leukemia; -41.8% (active) in the assay on SR leukemia; -66.8% (active) in the assay on RPMI-8226 leukemia; 97.8% with OVCAR-8 ovarian. The growth in the assay on OVCAR-5 ovarian was 91.9%; in the assay on OVCAR-4 ovarian, 88.9%; with SK-OV-3 ovarian, 107%; in the assay with IGROV1 ovarian, 36.6%; in the assay on OVCAR-3 ovarian, -40.2% (active); with HS 578T breast it was 5.41% (active).
Regarding `CCOC(=O)CSc1nc2sc3c(c2c(=O)n1-c1ccccc1)CCCCC3`, the growth in the assay with SK-MEL-2 melanoma was 103%; in the assay on EKVX NSCLC, 103%; with SN12C renal, 95.1%; in the assay with TK-10 renal, 102%; with ACHN renal it was 102%; with CAKI-1 renal, 102%. In addition, the growth in the assay with A498 renal was 105%; in the assay on CCRF-CEM leukemia, 97%; with MOLT-4 leukemia, 102%; in the assay with SR leukemia it was 103%; with RPMI-8226 leukemia, 105%; in the assay with OVCAR-8 ovarian it was 103%. Also, the growth with OVCAR-5 ovarian is 103%; with OVCAR-4 ovarian, 116%; with SK-OV-3 ovarian, 100%; in the assay on IGROV1 ovarian it was 106%; in the assay on OVCAR-3 ovarian, 93.5%; in the assay with HS 578T breast it was 103%. In addition, the growth in the assay on NCI/ADR-RES ovarian was 108%.
On to `CCCCC1=C(Br)C(=O)c2ncccc2C1=O`, for which the growth in the assay with SK-MEL-2 melanoma was 111%; with EKVX NSCLC, 99.2%; in the assay with SN12C renal, 92.7%; in the assay with TK-10 renal, 109%; in the assay on ACHN renal it was 67.4%; with CAKI-1 renal, 90%. The growth was 99.5% in the assay with A498 renal; 8.13% (active) in the assay with CCRF-CEM leukemia; 5.83% (active) with MOLT-4 leukemia; 30.8% in the assay with SR leukemia; 41.7% with RPMI-8226 leukemia; 95.4% in the assay with OVCAR-8 ovarian. Also, the growth in the assay on OVCAR-5 ovarian was 112%; with OVCAR-4 ovarian it was 88.2%; with SK-OV-3 ovarian, 90.2%; in the assay on IGROV1 ovarian, 102%; in the assay with OVCAR-3 ovarian, 57.1%.
Turning to `Nc1ncc(-c2ccc3ncnc(N4CCc5cc(F)c(Cl)cc54)c3c2)cc1C(F)(F)F`, the growth was 27.7% in the assay on SK-MEL-2 melanoma; 14.8% with EKVX NSCLC; 24.8% with SN12C renal; 9.32% (active) with TK-10 renal; 17.2% in the assay on ACHN renal; -8.15% (active) in the assay with CAKI-1 renal. Besides, the growth in the assay on A498 renal was -50.2% (active); with CCRF-CEM leukemia, 28.2%; with MOLT-4 leukemia, 8.68% (active); with SR leukemia, -8.86% (active); with RPMI-8226 leukemia it was 16.4%; with OVCAR-8 ovarian, 33.1%. In addition, the growth in the assay on OVCAR-5 ovarian is 20.8%; in the assay with OVCAR-4 ovarian, 33.4%; in the assay on SK-OV-3 ovarian, 31.9%; in the assay with IGROV1 ovarian it was -42.6% (active); in the assay on OVCAR-3 ovarian, 31.7%; with HS 578T breast, -4.39% (active). Besides, in the assay with NCI/ADR-RES ovarian, the growth was 19.5%.
